RORgamma inh – ROR gamma (mouse) transcription inhibition | Drosophila S2 Gal4-RORgamma UAS-luciferase reporter, 20 h | Potency, µM (doses to about 53.6 µM), for inactives: at the highest dose activity change, negative = inhibition, actives largely listed as inhibitors | P51450 | hit rate 5.4% among 310,000 | AID 2551; further: on the % scale 0 is the no-effect control and ±100 the full control effect; nearly all actives have a fitted effect of over 60% in size
Target sequence (P51450 whole entry, looked up, the tested form may be a part): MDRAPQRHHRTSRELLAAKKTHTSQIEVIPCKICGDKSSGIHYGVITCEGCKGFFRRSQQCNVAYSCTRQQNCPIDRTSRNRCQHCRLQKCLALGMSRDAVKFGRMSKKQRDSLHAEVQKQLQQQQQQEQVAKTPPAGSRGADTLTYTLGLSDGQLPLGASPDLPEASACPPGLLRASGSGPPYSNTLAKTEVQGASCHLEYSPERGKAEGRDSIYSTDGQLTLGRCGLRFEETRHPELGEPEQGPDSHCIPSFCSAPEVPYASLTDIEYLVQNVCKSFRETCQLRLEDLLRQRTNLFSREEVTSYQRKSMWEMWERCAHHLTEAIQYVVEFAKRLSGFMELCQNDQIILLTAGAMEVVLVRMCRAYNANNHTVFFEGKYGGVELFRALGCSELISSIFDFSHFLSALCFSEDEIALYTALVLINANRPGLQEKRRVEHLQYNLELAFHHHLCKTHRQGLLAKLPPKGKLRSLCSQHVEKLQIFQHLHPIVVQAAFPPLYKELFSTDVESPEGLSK
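Stably transfected Drosophila Schneider cells are the test system, with ROR gamma fused to Gal4 and luciferase under UAS control; luminescence is read after 20 hr of 700 uM copper sulfate induction at ambient temperature.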
SW480 rerep – inducers of DNA re-replication in SW480 colon cancer cells. Potency, µM (doses to about 46.1 µM), without a hit: at the highest dose re-replication activation, hits mostly activators. SW480 DNA re-replication, Hoechst DNA content imaging, 48 h. hit rate 1.8% among 340,000; further: % of control where 0% means no effect; nearly all actives have a fitted effect of over 55% in size
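Per well, 250 cells were exposed to pinned compound for 48 hr. Nuclear DNA was visualised with Hoechst (40 min, 37 C) and total object intensity recorded by fluorescence scanning.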
MCF10A rerep – inducers of DNA re-replication in MCF 10A breast cells; Potency, µM (titrated, usually from 46.1 µM), without a hit: at the highest dose activity, positive = re-replication, usual class: activators; AID 624296; hit rate 2.9% among 350,000; MCF 10A DNA re-replication, Hoechst nuclear intensity, 48 h; further: % of control where 0% means no effect; nearly all actives have a fitted effect of over 50% in size
Gal4-VP16 FLuc – inhibits Gal4-VP16 luciferase reporter, ROR gamma counter-screen. Potency, µM (titrated, usually from 53.6 µM), without a hit: at the highest dose activity, negative = inhibition, usual class: inhibitors. Drosophila S2 Gal4-VP16 UAS-luciferase, luminescence, 20 h. hit rate 3.5% among 310,000. AID 2546;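 further: Gal4-VP16 expression switched on by copper sulfate through the metallothionein promoter; on the % scale 0 is the no-effect control and ±100 the full control effect; nearly all actives have a fitted effect of over 50% in size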
ELG1 repair inh – inhibitors of ELG1-dependent DNA repair in HEK293T cells. HEK293T ELG1-luciferase reporter, luminescence, 16 h; DNA damage induced by 5-fluorouridine. Potency, µM (highest dose often 46.1 µM), for inactives: at the highest dose activity change, negative = inhibition, hits mostly inhibitors. hit rate 2.3% among 330,000; further: on the % scale 0 is the no-effect control and ±100 the full control effect; nearly all actives have a fitted effect of over 55% in size
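Step one: seed 2,000 cells per well. Step two: pin-transfer compound or DMSO alongside 5-fluorouridine. Step three: incubate 16 hr, 37 °C, 5% CO2. Step four: add ONE-Glo, wait 30 min, read luminescence.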
The depositor's hits bear a star; ? = inconclusive; / = no result shown; [ ] = another dose, or the depositor's remark. Sampled rows, rich in hits. Any-hit rate of the full collection: about 10%. The call rests on the fitted dose curve; in most records, active means well fitted curve in the direction sought with a large enough effect; inconclusive means small, poorly fitted or top-dose-only effect, or another doubt; inactive means no such curve, though single readings can be large; an effect the other way counts as inactive or inconclusive. Potency means the concentration at half of the fitted maximal effect.

SMILES	RORgamma inh	SW480 rerep	MCF10A rerep	Gal4-VP16 FLuc	ELG1 repair inh
NC(=O)C(=O)N/N=C/c1cccc(C(F)(F)F)c1	-22%	-1%	1%	-2%	3%
Cc1nc2sccn2c(=O)c1CCN1CCC(=C(c2ccccc2)c2ccc(F)cc2)CC1	18%	15%	5.2µM*	-1%	-7%
Cc1cc(N(C)NC(=S)Nc2ccccc2)nc(C)n1	6%	1.8µM*	2%	-18%	-4%
Brc1cc2c(cc1/C=N/Nc1nc(N3CCOCC3)nc(N3CCOCC3)n1)OCO2	2%	-4%	14%	-18%	?
Cc1ccsc1-c1n[nH]c(=S)n1CC(C)C	2.8µM*	-3%	5%	6.3µM*	1%
COc1cccc(N2CCN(C(=O)CCCCCn3c(=S)[nH]c4cc5c(cc4c3=O)OCO5)CC2)c1	2.2µM*	?	?	-26%	4%
COc1cccc(/C=N/Nc2nc3ccccc3[nH]2)c1O	0.71µM*	?	?	2.2µM*	4.1µM*
COc1ccc(N2C(=O)C(CC(=O)Nc3ccc(Cl)cc3)N(NC(=O)c3cccc(F)c3)C2=S)cc1 (centres undefined)	-36%	-11%	13%	-6%	-15%
CC(=O)Nc1ccc(NC(=S)NC(=O)/C=C/c2ccc(Cl)cc2)cc1	-13%	-127%	-6%	-10%[10 µM]	14%
O=C(NCCc1c[nH]c2ccccc12)C(=O)NCC1OCCCN1S(=O)(=O)c1cc(F)ccc1F (centres undefined)	30%	-22%	23%	-3%	21µM*
O=[N+]([O-])c1ccccc1/C=C/C=N/n1c(-c2cc(-c3ccccc3)n[nH]2)n[nH]c1=S	?	-112%	?	-19%	3%
N=C1C(c2ccccc2)=C(O)CN1c1cccc2ccccc12	7%	-2%	-15%	3%	2%
Cc1ccccc1-c1nc(CN(C)C(C)c2ccon2)c(C)o1 (centres undefined)	-28%	2%	9%	-13%	3%
O=C1N=C2SCCN2/C1=C\c1ccccc1Cl	-21%	-2%	15%	-4%	-11%
c1ccc(N/N=C2\CCCc3ccccc32)nc1	13µM*	1%	2%	?	9%
CCOC(=O)c1c(S(=O)(=O)NCc2ccc(C)o2)c(C)n(C)c1C	-17%	-19%	-5%	-6%	-1%
CNc1ccc(C=C2C=Cc3ccccc32)cc1	/	3%	1%	/	/
CC(OC(=O)c1nc(Cl)ccc1Cl)C(=O)Nc1ccc2c(c1)OCCO2 (centres undefined)	/	-37%	1.6µM*	/	20%
COc1ccccc1-c1ccc(/C=C2/C=C(CC(C)C)OC2=O)o1	-1%	-1%	?	1%	-4%
O=c1c2ccccc2c(C=NC2CCN(Cc3ccccc3)CC2)c(O)n1Cc1ccc2c(c1)OCO2	-22%	/	/	-19%	6.5µM*
O=C(N/N=C/c1ccoc1)c1cccc([N+](=O)[O-])c1	11µM*	-1%	11%	?	-3%
Cc1onc(-c2ccccc2)c1C(=O)Nc1ncc([N+](=O)[O-])s1	?	14%	?	?	3.7µM*
Cc1cc(-c2cc(C)c(N)cc2C)c(C)cc1N	/	18µM*	127%	/	/
O=C(NCc1nnc(SCC(=O)N2CCOCC2)o1)c1cccs1	14%	-5%	-6%	-9%[10 µM]	12%
COc1ccc(C2(C)NC(=O)N(CC(=O)NC3CC3)C2=O)cc1 (centres undefined)	/	2%	-18%	/	17%
SMILES	RORgamma inh	SW480 rerep	MCF10A rerep	Gal4-VP16 FLuc	ELG1 repair inh
CCC1S/C(=N/N=C/c2cccs2)NC1=O (centres undefined)	0.79µM*	0%	-6%	4µM*	?
S=c1[nH]nc(Cn2nnc3ccccc32)n1-c1ccc(Cl)cc1	?	4%	0%	-2%	-14%
CCC(=O)Nc1ccc(S(=O)(=O)N2CCC(c3nc4ccccc4[nH]3)CC2)cc1	/	-6%	6%	/	18µM*
O=C(Nc1ccccc1C(=O)NC1CC1)c1ccccc1	/	-14%	-5%	/	23%
COCCCNC(=O)c1sc2ncnc(N3CCc4ccccc4C3)c2c1C	-29%	21µM*	15µM*	?	8.2µM*
CCN(CC)C(=O)c1cc([N+](=O)[O-])cc2c1-c1ccc([N+](=O)[O-])cc1C2=C(C#N)C#N	?	?	6%	20µM*	-19%
COc1ccccc1C(=O)NC(=O)CSc1nnc(SC)s1	/	-4%	-3%	/	0%
COCc1nnc(NC(=O)c2c(-c3c(Cl)cccc3Cl)noc2C)s1	?	-9%	2%	?	-11%
CCOc1cc(/C=N\Nc2ccc([N+](=O)[O-])cc2)ccc1OCC(=O)Nc1ccc(C)c(C)c1	10%	?	16µM*	-1%	?
CC(=O)NC1[C@H]([C@H](O)[C@H](O)CO)OC(C(=O)O)=C[C@H]1N=C(N)N (some centres undefined)	-4%[10 µM]	4%	4%	-9%	/
Cc1cc(-c2ccc(S(=O)(=O)N(C)c3ccc(C)c(C)c3)s2)on1	13%	?	10µM*	-7%	-12%
COc1cccc(/C=N\NC(=O)C2C(=O)NCC2c2ccccc2)c1O (centres undefined)	8.9µM*	?	14%	?	?
CCOc1ccc(C(=O)CCC(=O)O)cc1	-18%	-13%	5%	-8%	-9%
O=C(Nc1cc(-c2nc3ncccc3o2)ccc1Cl)c1ccc([N+](=O)[O-])o1	-13%	1.3µM*	1.3µM*	-16%	-8%
O=C(CSc1nncn1-c1cccnc1)Nc1ccccc1C(F)(F)F	0%	-12%	2%	-6%	-1%
CNC(=S)N/N=C/c1ccco1	2.5µM*	16µM*	1%	5.6µM*	?
Cc1ccc(NC(=O)C2CC(=O)Nc3nc4ccccc4n32)c(C)c1 (centres undefined)	-3%	18µM*	-19%	-2%	6%
O=C(C=Cc1cccnc1)c1ccccc1	/	12%	?	/	/
CC1CC(C)(C)Nc2ccc(N=O)cc21 (centres undefined)	13%	2.3µM*	23µM*	3%	?
O=C(Nc1nnc(-c2ccccc2Cl)o1)c1nc2ccccc2s1	1.1µM*	3%	?	?	?
Oc1ccc(C=NNC(=S)Nc2cccnc2)nc1	/	13µM*	?	/	/
NC(=S)NNc1ccnc2cc(Cl)ccc12	?	-14%	8%	-3%	-6%
Cc1cc(C)cc(N2CC(C(=O)OCC(=O)Nc3cc(C)on3)CC2=O)c1 (centres undefined)	-16%	4%	-9%	1%	3%
Cc1ccc(Cl)cc1NC(=O)NCc1cccnc1	-13%	18µM*	0%	1%	-5%
Cc1ccc(S(=O)(=O)/N=C(\CCl)N2CCOCC2)cc1	-39%	?	?	-28%	15µM*
c1ccc(-n2cnc3ccccc32)cc1	?	-5%	2%	-9%	?
O=C(Nc1ccccc1)N1CCN(c2cccc(C(F)(F)F)c2)CC1	30%	-7%	-8%	-27%	?

From PubChem
